Screening results deposited in PubChem BioAssay by National Center for Advancing Translational Sciences (NCATS).
TbPYK inhibitor – qHTS of Trypanosoma Brucei Inhibitors | Potency, µM (doses to about 76.8 µM), for inactives: at the highest dose activity, negative = inhibition, most hits filed as inhibitors | actives 0.12% (n = 410,000) | TbPYK enzyme, Kinase-Glo Plus ATP luminescence, 45 min | pyruvate kinase (Trypanosoma brucei), Q57TT1; note: nearly all actives have a fitted effect of over 50% in size
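Luminescence from Kinase-Glo Plus, added after a 45-minute room-temperature reaction, served as the end-point read-out. The enzyme and substrate were preincubated with compound before ADP (130 uM final) initiated turnover. Concentration-effect curves came from normalized qHTS data.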
LmPK inh – qHTS Assay for Inhibitors of Leishmania Mexicana Pyruvate Kinase (LmPK) | Q27686 | actives 0.37% (n = 290,000) | Potency, µM (titrated, usually from 57.5 µM), for inactives: at the top dose activity change, negative = inhibition, most hits filed as inhibitors | purified LmPK, Kinase-Glo ATP luminescence, 1 h
Target sequence (Q27686 whole entry, looked up): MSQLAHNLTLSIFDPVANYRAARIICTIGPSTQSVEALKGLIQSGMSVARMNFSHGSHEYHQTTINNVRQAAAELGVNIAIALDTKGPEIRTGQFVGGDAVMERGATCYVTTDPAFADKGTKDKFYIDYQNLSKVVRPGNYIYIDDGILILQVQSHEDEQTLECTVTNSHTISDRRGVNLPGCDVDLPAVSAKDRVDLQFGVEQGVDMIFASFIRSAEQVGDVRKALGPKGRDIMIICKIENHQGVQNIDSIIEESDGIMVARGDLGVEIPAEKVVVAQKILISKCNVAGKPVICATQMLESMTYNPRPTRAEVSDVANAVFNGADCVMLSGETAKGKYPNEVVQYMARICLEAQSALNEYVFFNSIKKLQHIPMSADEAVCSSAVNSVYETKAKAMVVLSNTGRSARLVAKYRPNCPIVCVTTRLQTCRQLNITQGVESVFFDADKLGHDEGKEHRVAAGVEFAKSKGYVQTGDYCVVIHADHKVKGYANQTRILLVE
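qHTS format; LmPK 0.1 nM; substrates PEP 0.5 mM and ADP 0.1 mM. One-hour room-temperature incubation, then coupled luciferase luminescence; 0.5 nM enzyme wells mark activation.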
Sm TGR inh – qHTS Assay for the Inhibitors of Schistosoma Mansoni Peroxiredoxins; purified TGR, DTNB reduction, TNB absorbance 405 nm; Potency, µM (series often up to 114 µM), for inactives: top-dose activity change, negative = inhibition, hits mostly inhibitors; actives 3% (n = 360,000); AID 485364, 2010; note: nearly all actives have a fitted effect of over 60% in size
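Kinetic colorimetric format: TGR-catalysed, NADPH-driven DTNB reduction monitored via TNB absorbance. Enzyme dispensed at 20 nM; compound exposure 15 min at room temperature before reaction start.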
RE007 growth inh – qHTS Assay for Inhibitors of the HIV-1 protein Vpr. S. pombe RE007 Vpr strain, BacTiter-Glo ATP luminescence, 24 h. Potency, µM (doses to about 92.2 µM), for inactives: top-dose activity change, negative = less growth, hits mostly inhibitors. actives 0.21% (n = 360,000). AID 651644, 2012; active = well fitted falling curve with a large enough effect; inconclusive = small, poorly fitted or top-dose-only effect; inactive = no such curve, though single readings can be large or run the other way; note: nearly all actives have a fitted effect of over 50% in size
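Fission yeast strain RE007, carrying one chromosomally integrated HIV-1 vpr copy, was seeded at OD 0.01 in PMG+AL medium with 23 nL pinned compound. After 24 h at 30 °C and 99% humidity, viability was read by BacTiter-Glo luminescence.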
Starred values were filed as active, the others as inactive; ? = inconclusive; / = no result shown; [ ] = another dose, or the depositor's remark. Hits are enriched below; roughly 3% of the tested compounds scored in any of these assays. Unless noted, calls come from the whole dose curve; as a rule, active = well fitted curve in the direction sought with a large enough effect; inconclusive = small, poorly fitted or top-dose-only effect, or another doubt; inactive = no such curve, though single readings can be large; an effect the other way counts as inactive or inconclusive. % is set by controls: 0 for no effect and ±100 for the full control effect; potency is the fitted concentration of half-maximal effect.

SMILES	TbPYK inhibitor	LmPK inh	Sm TGR inh	RE007 growth inh
OCCc1ccc(-c2ccc(Cl)cc2)o1	-0.9%	-2.5%	44.7µM*	?
Cc1cccc(/C=C/C(=O)c2ccc([N+](=O)[O-])o2)c1	-0.4%	/	1.58µM*	7.0%
CC(C)(C)CC(C)(C)c1cc(Cc2cc(C(C)(C)CC(C)(C)C)cc(-n3nc4ccccc4n3)c2O)c(O)c(-n2nc3ccccc3n2)c1	-8.8%	/	/	/
O=C(CN1CCCCC1)c1ccccc1Cl	-0.8%	-5.3%	-21.8%	-2.7%
O=C(O)c1ccccc1/C=N/NC(=O)c1cc(-c2ccco2)nc2ccccc12	-5.7%	26.5%	3.16µM*	-7.7%
Cc1cccc(NC(=S)N/C(=N/S(=O)(=O)c2ccccc2)c2ccccc2)c1	6.3%	3.2%	?	-20.8%
COc1ccc(-c2ccc(CCC(=O)O)n2NC(=O)c2ccc(O)cc2)cc1	2.0%	-2.9%	-29.1%	3.7%
CC1CC2(O)c3no[n+]([O-])c3CCC2N1O (stereo not drawn)	-0.6%	-11.6%	-15.5%	1.5%
COc1cc(NS(=O)(=O)c2ccc(NC(=S)NC(C)=O)cc2)nc(OC)n1	-1.9%	/	/	1.1%
O=C(Cc1cccs1)N/N=C/C=C/c1ccco1	-13.3%	3.4%	3.98µM*	18.4%
C=CC1=C(C(=O)O)N2C(=O)C(NC(=O)Cc3ccccc3)C2SC1 (stereo not drawn)	5.4%	7.5%	10µM*	9.1%
CC(=O)Nc1ccc(NC(=O)c2ccc3c(c2)CCN3S(=O)(=O)c2ccc(Cl)cc2)cc1	-0.4%	/	1.3%	/
Oc1ccc(Cl)cc1/C=N/c1nccs1	-2.2%	-19.7%	20µM*	-1.6%
Cc1cc(C)nc(-n2nc(C)cc2NC(=O)CN2CCc3ccccc3C2)n1	-3.3%	11.5%	?	55.5%
Cc1ccccc1-c1nc(CS(=O)(=O)CC(=O)N(C)C2CCCCC2)c(C)o1	-8.8%	-1.3%	8.91µM*	14.7%
NS(=O)(=O)c1ccc(CCNC(=O)C2COc3ccccc3C2)cc1 (stereo not drawn)	-1.7%	/	8.8%	/
Cc1ccc(-c2cc(C(=O)NCCN3CCOCC3)c3ccccc3n2)o1	-10.5%	-2.7%	44.7µM*	-5.1%
Cc1ccc(OC(=O)c2snnc2C)cc1C	-2.9%	/	-1.0%	/
COc1cccc(CNc2cc(C)ccn2)c1O	-10.2%	-5.7%	22.4µM*	-10.4%
O=C(NC1=NCCS1)C1COc2ccccc2O1 (stereo not drawn)	-19.9%	15.8µM*	-1.2%	-2.4%
Cc1[nH]c2ccccc2c1NC(=O)CN1CCN(c2cccc(C(F)(F)F)c2)CC1	-1.7%	4.3%	-6.8%	-7.4%
CNC(=O)COC(=O)c1cc(-c2ccco2)nc2ccccc12	-0.8%	-10.3%	2.82µM*	-3.3%
CC(C)c1ccc(C2CC(=O)c3cnc(N4CCc5ccccc5C4)nc3C2)cc1 (stereo not drawn)	-10.6%	3.2%	-12.9%	2.0%
CC(CNc1ccccc1O)C(=O)O (stereo not drawn)	-4.0%	-2.9%	50.1µM*	14.3%
COc1ccc(CSc2nc3ccccc3[nH]2)cc1	-10.2%	15.8µM*	18.6%	31.6µM*
SMILES	TbPYK inhibitor	LmPK inh	Sm TGR inh	RE007 growth inh
CN(C)c1ccc(/C=N/n2c(-c3cccnc3)n[nH]c2=S)cc1	2.82µM*	0.0%	/	12.4%
CC(=O)N1c2ccccc2[C@@H](C)[C@@H]1C	-9.0%	/	-1.7%	-9.3%
CCNC(=O)O/N=C1\CCCCC1c1ccc([N+](=O)[O-])cc1[N+](=O)[O-] (stereo not drawn)	-3.0%	5.5%	12.6µM*	-11.1%
COC(=O)c1ccccc1NS(=O)(=O)c1cc2c(cc1C)N(C)CCO2	-1.6%	/	0.1%	/
N#Cc1ccccc1N1CCN(C(=O)c2ccc(NC(=O)c3ccc(Br)o3)cc2)CC1	-5.0%	/	28.2µM*	2.4%
CC(O)c1nc2ccccc2n1Cc1ccccc1 (stereo not drawn)	-3.2%	-3.5%	5.62µM*	-13.1%
S=c1[nH]nc(-c2cc(-c3ccccc3)n[nH]2)n1/N=C/C=C/c1ccco1	?	6.8%	11.2µM*	-0.3%
CCCS(=O)(=O)c1c(S(=O)(=O)CCC)c2c(N)cccn2c1C(=O)OC	-27.8%	0.5%	/	-3.5%
CCN1CCN(CC(=O)c2cc(Cl)ccc2Cl)CC1	-3.8%	-3.0%	17.8µM*	6.4%
O=C(CCS(=O)(=O)c1ccccc1)N(CCCN1CCOCC1)c1nc2ccccc2s1	-9.2%	/	2.51µM*	-24.6%
COc1ccc(S(=O)(=O)c2c(N)n(Cc3ccco3)c3nc4ccccc4nc23)cc1	-20.6%	4.0%	?	-3.3%
Cc1cccc(C(=O)Nc2ccc(S(=O)(=O)N3CCC(c4nc5ccccc5s4)CC3)cc2)c1	-4.8%	/	-0.3%	/
Cc1nc2ccc(NC(=S)N3CCCC3)cc2nc1C	-6.2%	0.3%	-1.5%	-2.9%
Cc1cccc(S(=O)(=O)N2CN(Cc3ccco3)c3nc4ccccc4nc32)c1	-6.1%	5.4%	17.8µM*	-22.7%
O=C(N/N=C/C=C/c1ccco1)c1cnccn1	-6.2%	11.2%	10µM*	4.8%
Nc1[nH]c(C(=O)c2ccccc2)c(-c2ccccc2Br)c1C(=O)NCc1ccc(-c2ccccc2)cc1	2.6%	/	/	2.4%
Cc1cccc(NC2=C(NC(=O)c3ccccc3)C(=O)c3ccccc3C2=O)c1	15.8µM*	3.55µM*	2.24µM*	-20.2%
CC(C)N(C(=O)Cn1cc(S(=O)(=O)Cc2ccc(C(F)(F)F)cc2)c2ccccc21)C(C)C	0.1%	/	7.9%	/
COc1ccc(C2NC(Cc3ccccc3)(C(=O)O)C3C(=O)N(c4ccccc4OC)C(=O)C23)cc1 (stereo not drawn)	2.4%	-5.2%	22.4µM*	2.3%
CC1(C)CC(=O)C(CC2=C(O)CC(C)(C)CC2=O)=C(O)C1	-25.7%	-0.4%	2.82µM*	-16.6%
Cc1ccc(C)c(CSc2cn(CCNC(=O)c3cccs3)c3ccccc23)c1	-2.6%	/	9.8%	/
CCC1CCCCN1C(=O)c1nn(-c2ccc(C)cc2)c(=O)c2c1c1ccccc1n2C (stereo not drawn)	5.2%	/	8.2%	/
CS(=O)(=O)c1nc2ccccc2n1Cc1ccccc1	-0.2%	0.1%	-2.0%	9.4%
Cn1c(SCc2ccccc2)nnc1C1CCCNC1 (stereo not drawn)	3.1%	-14.7%	44.7µM*	23.6%
C=CCN(CC=C)Cc1c(O)ccc2c(=O)c(-c3ccccc3)coc12	-16.3%	-1.3%	12.6µM*	1.4%
Cc1cc(C(=O)CS(=O)(=O)c2ccc(F)cc2)cc(C)c1O	-7.8%	10.7%	14.1µM*	43.0%
COc1cc2ccccc2cc1C(=O)N1CCCC(C(F)(F)F)C1 (stereo not drawn)	3.8%	/	-6.5%	6.3%
